In PubChem BioAssay AID2240 (Broad Institute, 2010):
Hit rate of the full screen: of about 37,000 compounds, about 100 (0.27%) were called active. This is one part of a sample in which actives are shown more often than they occur. Values without a mark were called inactive. Rule as the data show it: active = inhibition above about 85%; inconclusive = no clear call, values can overlap the other calls; inactive = below about 68%.

test: blocks MITF activity, primary screen, MITF inhibitor project, cell-based, luminescence (AID 2240); conditions: TRPM1 promoter luciferase, 24 h, stronger effect = higher value, concentration not given here;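 also: human melanocyte line stably carrying TRPM1 promoter luciferase reporter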

Question: Which inhibition does the source give for `COc1ccccc1NC(=O)CSc1ncc(-c2ccccc2)nn1` here?
Answer: -3.76%

Question: For `C[C@@H]1CN([C@H](C)CO)C(=O)c2cccc(NC(=O)Nc3ccc4c(c3)OCO4)c2O[C@H]1CN(C)C(=O)Nc1ccc(F)cc1`, which inhibition is on record?
Answer: 7.91%

Question: With `COc1ccc(CCNc2nc(-c3cccc(NC(C)=O)c3)cs2)cc1OC` as the compound, how does the inhibition read?
Answer: 15.8%

Question: For `COc1ccc(NC(=O)CN(C)S(=O)(=O)c2ccccc2)cc1OC`, which inhibition is on record?
Answer: -9.83%

Question: Which inhibition does the source give for `O=C(c1ccc(NCc2cccnc2)c([N+](=O)[O-])c1)N1CCCCC1` here?
Answer: 6.72%

Question: Which inhibition does the source give for `Cc1cc(N(CC(=O)Nc2ccc(C(F)(F)F)cc2)S(C)(=O)=O)ccc1Br` here?
Answer: -4.48%

Question: Which inhibition does the source give for `O=C(CSc1nnc2n1CCCN2)c1ccccc1` here?
Answer: -27.2%

Question: Which inhibition does the source give for `C[C@@H]1CN([C@H](C)CO)C(=O)c2cccc(NS(=O)(=O)c3ccc(Cl)cc3)c2O[C@@H]1CN(C)C(=O)Nc1cccc2ccccc12` here?
Answer: 38.8%

Question: For `Cc1noc(C)c1NC(=O)Nc1cccc2c1O[C@@H](CN(C)Cc1ccc(C(F)(F)F)cc1)[C@@H](C)CN([C@@H](C)CO)C2=O`, which inhibition is on record?
Answer: 1.59%

Question: With `C[C@@H]1CN([C@@H](C)CO)C(=O)Cc2cc(NC(=O)Cc3ccccc3)ccc2O[C@@H]1CN(C)Cc1ccc2c(c1)OCO2` as the compound, how does the inhibition read?
Answer: 4.15%

Question: Which inhibition does the source give for `O=C(CSc1nccc(=O)[nH]1)Nc1ccc([N+](=O)[O-])cc1` here?
Answer: -3.55%

Question: Which inhibition does the source give for `C[C@H]1CN([C@@H](C)CO)C(=O)Cc2cc(NC(=O)C3CC3)ccc2O[C@H]1CN(C)C(=O)Nc1ccc(C(F)(F)F)cc1` here?
Answer: -4.89%

Question: Which inhibition does the source give for `C[C@H]1CN([C@@H](C)CO)C(=O)Cc2cc(NS(C)(=O)=O)ccc2O[C@@H]1CN(C)CC1CC1` here?
Answer: -11.8%

Question: For `C[C@@H]1CN([C@H](C)CO)C(=O)Cc2cc(NC(=O)Nc3ccc4c(c3)OCO4)ccc2O[C@@H]1CN(C)C(=O)Nc1ccccc1`, which inhibition is on record?
Answer: 8.24%

Question: Which inhibition does the source give for `C[C@H]1CN([C@@H](C)CO)C(=O)Cc2cc(NS(=O)(=O)c3cccs3)ccc2O[C@@H]1CN(C)S(=O)(=O)c1cn(C)cn1` here?
Answer: -7.83%

Question: For `Cc1ccc(S(=O)(=O)Nc2cccc3c2O[C@H](CN(C)S(=O)(=O)c2cn(C)cn2)[C@H](C)CN([C@H](C)CO)C3=O)cc1`, which inhibition is on record?
Answer: 0.736%

Question: For `C[C@H]1CN([C@@H](C)CO)C(=O)Cc2cc(NC(=O)Nc3ccc(F)cc3)ccc2O[C@H]1CN(C)C(=O)Nc1ccc(C(F)(F)F)cc1`, which inhibition is on record?
Answer: -15.8%

Question: Which inhibition does the source give for `COc1cc(NC(=S)NCCN2CCOCC2)c(OC)cc1Cl` here?
Answer: 17.1%

Question: With `Oc1c(Cl)cc(Cl)c(Cl)c1Cc1c(O)c(Cl)cc(Cl)c1Cl` as the compound, how does the inhibition read?
Answer: 93.7% (active)

Question: With `Cc1nn(CC(=O)NCc2ccccn2)c(C)c1[N+](=O)[O-]` as the compound, how does the inhibition read?
Answer: -12.3%

Question: Which inhibition does the source give for `COc1ccc(NC(=O)Nc2ccc3c(c2)CC(=O)N([C@@H](C)CO)C[C@@H](C)[C@@H](CN(C)Cc2ccc(C(F)(F)F)cc2)O3)cc1` here?
Answer: 40.7%

Question: Which inhibition does the source give for `O=C(CSc1nnc(-c2ccc(Br)cc2)o1)Nc1ccc2ccccc2c1` here?
Answer: -4.41%

Question: With `Cc1ccc(-c2nnc(Nc3ccc(C(=O)N(C)C)cc3)c3ccccc23)cc1S(N)(=O)=O` as the compound, how does the inhibition read?
Answer: -20.2%

Question: For `COc1ccc(S(=O)(=O)Nc2ccc3c(c2)CC(=O)N([C@H](C)CO)C[C@H](C)[C@H](CN(C)C(=O)Nc2ccccc2)O3)cc1`, which inhibition is on record?
Answer: -16.9%
